HepG2 tox = kills HepG2 cells in TGF-b inhibitor counter-screen | HepG2 CAGA-GFP viability, ATP luminescence, 18 h | Potency, µM (doses to about 46.1 µM), most hits filed as cytotoxic | actives 0.76% (n = 410,000) | AID 588856
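HepG2 CAGA-GFP cells (1000/well, DMEM with 1% FBS) received compound, then TGF-beta at 500 pg/mL final, and were incubated 18 hours at 37 degrees C. Viability was read by CellTiter-Glo luminescence. Media-only wells were set as complete cell-killing and DMSO as no toxicity.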
DT40 TDP1 CPT = growth inhibition of DT40 Tdp1-/-;hTDP1 cells with camptothecin (screen for TDP1 inhibitors); chicken DT40 Tdp1-/-;hTDP1 cells + 20 nM CPT, ATP luminescence, 48 h; Potency, µM (top dose mostly 46.2 µM), most hits filed as inhibitors; actives 12% (n = 420,000); AID 686979; also: nearly all actives have a fitted effect of over 55% in size
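Chicken DT40 Tdp1-/- cells complemented with human TDP1, 400 cells/well, exposed to compounds plus 20 nM camptothecin for at least 48 h at 37 C; viability read as ATP content by CellTiter-Glo luminescence.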
TGFb SMAD3 inh = TGF-b pathway inhibition; HepG2 CAGA-GFP TGF-b/SMAD3 reporter, GFP fluorescence, 18 h; TGF-beta stimulated, 500 pg/mL final; Potency, µM (highest dose often 46.1 µM), hits mostly inhibitors; actives 1.2% (n = 410,000); AID 588855; also: nearly all actives have a fitted effect of over 65% in size
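HEPG2 CAGA-GFP, 1000 cells/well; 2 h settle, 37 C; cpd via pin tool; TGF-b 500 pg/mL final; 18 h, 37 C; GFP imaging ex488/em500-530; %Activity normalised to -TGF-b and +DMSO controls; CRC fit, curve class.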
ATXN viability = viability counter-screen for ATXN expression inhibitors. S2 cells (HEK-293 line with an ATXN2-luciferase reporter) viability, CellTiter-Fluor protease fluorescence, 24 h. Potency, µM (series often up to 56.7 µM), most hits filed as cytotoxic. actives 0.49% (n = 400,000). AID 651635; also: nearly all actives have a fitted effect of over 40% in size
TDP1 cell noCPT = qHTS for Inhibitors of human tyrosyl-DNA phosphodiesterase 1 (TDP1): qHTS in cells in absence of CPT. DT40 Tdp1-/- hTDP1 cells, no CPT, ATP luminescence, 48 h. Potency, µM (series often up to 46.2 µM), actives largely listed as inhibitors. actives 15% (n = 420,000). AID 686978, 2013; also: nearly all actives have a fitted effect of over 55% in size
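A cellular qHTS used chicken DT40 cells lacking endogenous Tdp1 but carrying stably transfected human TDP1. Compounds were applied without camptothecin, and cell growth kinetics were judged by ATP-dependent luminescence after ≥48 hr.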
ATXN2 expr inh = ATXN2 expression inhibition; Potency, µM (top dose mostly 57 µM), usual class: inhibitors; HEK-293 ATXN2-luciferase reporter, luminescence, 24 h; actives 0.72% (n = 360,000); AID 1745845; also: nearly all actives have a fitted effect of over 55% in size
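qHTS (up to 57 uM final) was run with 24 h compound exposure of reporter cells at 37 °C. Each well was multiplexed: SteadyGlo luminescence measured ATXN2-luciferase expression after a fluorogenic Gly-Phe-AFC viability readout (25 uM final).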
Numbers stand for hits; i = inactive; ? = inconclusive; nt = not tested or not shown; [ ] = another dose, or the depositor's remark. A selection: hits, their analogues and other compounds. The true share with any hit is near 17%. Calls follow the shape of the dose curve; as a rule, active = well fitted curve in the direction sought with a large enough effect; inconclusive = small, poorly fitted or top-dose-only effect, or another doubt; inactive = no such curve, though single readings can be large; an effect the other way counts as inactive or inconclusive.

SMILES	HepG2 tox	DT40 TDP1 CPT	TGFb SMAD3 inh	ATXN viability	TDP1 cell noCPT	ATXN2 expr inh
Cc1cc2oc(=O)c(CC(=O)NCCCO)c(C)c2c2occ(C(C)(C)C)c12	i	?	i	i	i	i
Cc1cccc(C)c1NC(=O)CSc1nccn1C	i	nt	i	i	nt	i
CC1=NNC(=O)C1C(c1ccc(Cl)cc1)C(C#N)C#N (centres undefined)	i	i	?	i	?	i
O=C(/C=C/c1ccc(O)cc1)c1ccc(NC2=C(N3CCCCC3)C(=O)c3ccccc3C2=O)cc1	i	1.3µM	6.3µM	?	1.6µM	?
CC(C)Cc1nnc(NC(=O)CCC(=O)N2CCN(c3ccccc3)CC2)s1	i	i	i	i	i	i
Cc1cc(N(C)C)cc(C)c1N=Nc1cc[n+]([O-])cc1	i	?	i	11.2µM	?	nt
Cc1oc(-c2ccc(C(=O)NCc3ccc(F)cc3)cc2)nc1CS(=O)c1ccccc1 (centres undefined)	i	?	i	?	20.6µM	?
CCOc1ccc(NS(=O)(=O)c2ccc3c(c2)NC(=O)CCS3)cc1	i	?	i	?	12µM	i
CC1(C(=O)NCc2ccccc2Br)CCN1Cc1ccc(-c2ccccn2)cc1 (centres undefined)	i	15µM	?	i	18µM	?
COC(=O)[C@]12CCCCC=C1N(CCc1ccc(OC)c(OC)c1)C(=O)[C@H](CC(=O)N1CCC(c3ccccc3)CC1)C2	nt	8.2µM	nt	nt	8.2µM	nt
Cc1ccccc1N1CCN(C2CCCN(C(=O)c3ccccn3)C2)CC1 (centres undefined)	i	i	i	i	26µM	i
COc1cccc(-c2sc3ccc(OC)cc3c2-c2ccc(O)cc2)c1	i	?	?	?	?	?
CC(C)C1C(=O)N(Cc2cn(CCC3OCCCO3)nn2)CCS(=O)(=O)N1Cc1ccc(-c2ccc(Cl)nc2)cc1 (centres undefined)	i	?	i	?	23.1µM	i
CCOC(=O)[C@]12CCC=C1N(Cc1cccc3ccccc13)C(=O)[C@H](CC(=O)N1CCSCC1)C2	nt	?	nt	i	18µM	i
Cc1ccccc1OCCn1cc(C(=O)c2ccco2)c2ccccc21	i	?	?	?	23µM	i
COc1cc2c(cc1NC(=O)c1cccc(Br)c1)CCCC2	i	?	i	i	16.4µM	i
O=C(O)CCSc1nnc(COc2ccc(Cl)cc2)n1-c1ccccc1	i	i	i	i	i	i
N#Cc1ccc(OC(=O)c2cc(-c3ccc4c(c3)OCCO4)on2)cc1	i	i	i	nt	i	nt
OC(c1cccc(Cl)c1)c1nc(-c2cnc3ccccc3c2)cs1 (centres undefined)	i	26µM	?	?	13µM	i
CN(C(=O)CC1C(=O)NCCN1Cc1ccccc1C(F)(F)F)C1CCOCC1 (centres undefined)	i	?	i	i	21µM	i
NNC(=O)CNc1ccccc1Cl	i	i	i	i	i	i
O=C(NN=C1CCCCC1)Nc1ccccc1Cl	i	i	i	i	i	i
Cc1ccc(-c2nnc(SCCC(=O)Nc3ccccc3)n2C)cc1	i	i	i	nt	i	nt
N#Cc1c(Nc2ccccc2)[n+]([O-])c2ccc(Cl)cc2[n+]1[O-]	i	6.51µM	?	?	?	?
Cc1cc(C)c(C)c(S(=O)(=O)N2CCC(C(=O)NNC(=O)c3ccccc3O)CC2)c1C	i	?	i	i	16µM	?
SMILES	HepG2 tox	DT40 TDP1 CPT	TGFb SMAD3 inh	ATXN viability	TDP1 cell noCPT	ATXN2 expr inh
CN(C)C(=O)c1ccc(NC(=O)COC(=O)C2=COCCO2)cc1	i	i	i	i	i	i
CCC1CN(C(=O)Nc2ccc(C(=O)O)cc2)c2cc(Cl)ccc2O1 (centres undefined)	i	i	i	i	i	i
Cc1nn(CCO)c(N)c1C1(O)C(=O)Nc2c(Cl)cc(Cl)cc21 (centres undefined)	i	4.11µM	?	?	3.26µM	i
COc1cc(Cl)ccc1OCc1cc(C(=O)N2CCN(C3CCCCC3)CC2)no1	i	?	i	i	23µM	nt
CCOC(=O)c1cccc(NC(=O)c2cnc3sc(N4CCOCC4)nn3c2=O)c1	i	?	i	i	?	i
CCCNC(=O)c1ccccc1NC(=O)c1ccccc1N(C)S(=O)(=O)c1ccc(C)cc1	i	?	i	?	18.4µM	i
O=c1c(-c2cccc(Cl)c2)nc2cncnc2n1Cc1ccc(F)cc1	nt	i	nt	nt	i	nt
COc1ccc(S(=O)(=O)N2CCCN(Cc3cccc(F)c3)CC2)cc1	i	20.6µM	i	i	?	i
Cc1ccc(S(=O)(=O)Nc2ccc3c(c2)C(=O)N([C@H](C)CO)C[C@H](C)[C@@H](CN(C)Cc2ccccc2)O3)cc1	i	i	i	i	i	i
Nn1c(SCC(=O)Nc2ccc(OC(F)F)cc2)nnc(Cc2ccccc2)c1=O	i	i	i	i	?	i
CCCCC(CC)C(=O)Nc1cc([N+](=O)[O-])ccc1F (centres undefined)	i	i	i	i	i	i
COC(=O)CC1Oc2ccccc2-n2cc(-c3ccc(C)cc3)nc21 (centres undefined)	i	5.8µM	i	i	3.3µM	i
CC(=O)c1ccc(NC(=O)c2noc3c2CSc2ccccc2-3)cc1	i	15µM	i	nt	9.2µM	nt
COc1ccc(Br)cc1/C=N/NC(=O)C(c1ccncc1)N1CCOCC1 (centres undefined)	i	?	i	?	23µM	i
O=C(Nc1ccc(Cl)c(-c2nc3cc(Cl)ccc3o2)c1)c1cc2ccccc2o1	i	?	i	i	?	i
CC(NCC(O)COc1ccc2ccccc2c1)c1ccccc1 (centres undefined)	11.2µM	16.4µM	?	?	16.4µM	17.8µM
CN(C)P(=O)(Nc1cccc2ccccc12)Nc1cccc2ccccc12	i	8.2µM	i	?	9.2µM	i
COc1cc(-c2noc(-c3ccc(N4CCCCC4)c([N+](=O)[O-])c3)n2)cc(OC)c1OC	i	i	i	i	i	i
CCN(CC)S(=O)(=O)c1ccc(C)c(NC(=O)CNc2cccc(S(=O)(=O)N3CCOCC3)c2)c1	i	i	i	?	?	i
Cc1ccc(C)c(N2C(=O)N(Cc3ccccc3C)c3ccccc3S2(=O)=O)c1	i	18µM	i	i	29µM	i
CCOC(=O)c1c(C)nc2sc3c(=O)n(-c4ccc(OC)cc4)cnc3c2c1-c1ccc(OC)cc1	i	?	i	i	?	i
